Holding throughout (assay): NCI-60 one-dose screen, 48 h (100 = growth as untreated, 0 = no growth, -100 = all killed)
Settings in all cases: 10 µM unless noted

The subject of assay [1] is SR leukemia.
The test system of assay [2] is RPMI-8226 leukemia.
Assay [3] deals with OVCAR-8 ovarian.
For assay [4], the system named is OVCAR-5 ovarian.
Assay [5] relates to OVCAR-4 ovarian.
Assay [6] has as its system SK-OV-3 ovarian.
For assay [7], the system named is IGROV1 ovarian.
For assay [8], the system named is OVCAR-3 ovarian.
Assay [9] concerns HS 578T breast.
The subject of assay [10] is NCI/ADR-RES ovarian.
Assay [11] concerns T-47D breast.
The subject of assay [12] is BT-549 breast.
Assay [13] relates to MDA-MB-435 melanoma.
The test system of assay [14] is SW-620 colon.
In assay [15] the test system is MCF7 breast.
In assay [16] the test system is HCT-116 colon.
Assay [17] has as its system HCC-2998 colon.
Assay [18] has as its system KM12 colon.
For assay [19], the system named is MDA-MB-468 breast.

The panel holds about 83,000 compounds, 20% with a hit somewhere; the sample as a whole holds those more often.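 Assay: single dose, 48 h. Readout: percent growth (0 = no net growth; negative = cell death). Active: <10.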 Values without a mark were called inactive. Calls of active or inactive are those of the source.

Consider `N=C1N=C(SCc2nc3ccccc3[nH]2)NC(=O)/C1=C/c1ccc(Cl)cc1`, for which the growth in assay [1] was 98.7%; in assay [2] it was 96.9%; in assay [3], 102%; in assay [4] it was 113%; in assay [5], 95.6%; in [6], 111%. Further, the growth in assay [7] was 110%; in assay [8], 114%; in assay [9], 98.3%; in assay [10], 100%; in [11], 93.2%; in assay [12], 114%. Further, the growth in assay [13] is 102%; in assay [14] it was 98.5%; in [15], 96.9%; in [16] it was 105%; in assay [17], 109%; in assay [18], 104%. For the same compound, the growth in assay [19] is 116%.
On to `O=C(Nc1ccccc1)N1CCN(c2cc(-c3cn(-c4ccccc4)nc3-c3cccc(O)c3)ccn2)CC1`, for which the growth in assay [1] is 19.2%; in assay [2], 32.5%; in assay [3] it was 43.9%; in assay [4], 106%; in assay [5] it was 84.2%; in assay [6], 98.1%. Moreover, the growth in [7] was 84%; in assay [8] it was 98.2%; in assay [9], 83.1%; in [10], 23.7%; in assay [11] it was 13.1%; in assay [12], 67.3%. Besides, the growth was 13.7% in assay [13]; 87.5% in [14]; 63.3% in assay [15]; 65.7% in assay [16]; 81.8% in assay [17]; 39.5% in [18]. In addition, in assay [19], the growth was 58.7%.
On to `NS(=O)(=O)c1ccc(NNC(=O)CCC(=O)c2ccccc2)cc1`, for which the growth in assay [1] was 86.8%; in assay [2], 105%; in [3], 101%; in [4], 112%; in assay [5] it was 99.2%; in assay [6], 104%. The growth was 102% in [7]; 114% in assay [8]; 94.7% in [9]; 109% in assay [10]; 87.5% in [11]; 104% in assay [12]. The growth was 105% in assay [13]; 102% in assay [14]; 90.5% in assay [15]; 99% in [16]; 109% in [17]; 104% in assay [18]. Also, the growth in [19] is 93.3%.
As for `CC(=O)c1c(N)c(C#N)cn1-c1ccc(Cl)cc1Cl`, the growth was 90.8% in [1]; 105% in assay [2]; 98.2% in [3]; 100% in assay [4]; 106% in assay [5]; 89.1% in [6]. For the same compound, the growth is 96.5% in assay [7]; 120% in assay [8]; 110% in assay [9]; 108% in assay [10]; 95.1% in assay [11]; 104% in assay [12]. For the same compound, the growth in assay [13] is 102%; in [14] it was 102%; in [15] it was 100%; in assay [16], 99.1%; in assay [17], 114%; in [18], 95.8%.
On to `CC(=O)OC[C@@]1(C)C2CC[C@]3(C)C(CC=C4C5CC(C)(C)CC[C@]5(C(=O)Nc5ccc(F)cc5)CC[C@]43C)[C@@]2(C)C[C@@H](OC(C)=O)[C@@H]1OC(C)=O` (stereo not given in full), for which the growth in [1] is 27.8%; in [2], 13.5%; in assay [3], 36.4%; in assay [4], 78.7%; in assay [5], 30.3%; in assay [6], 45.1%. Moreover, the growth in assay [7] is 51.9%; in [8], 42%; in [9] it was 85.3%; in assay [10], 40.6%; in [11], 30.7%; in [12], 41.7%. For the same compound, the growth in assay [13] was 44.2%; in [14], 36.8%; in [15] it was 27.3%; in [16] it was 22.9%; in [17], 48.6%; in [18], 44.6%. For the same compound, in assay [19], the growth was 5.58% (active).
With `O=C(COc1ccc(NC(=O)Nc2ccc(Cl)cc2)cc1)N/N=C/c1ccccc1`, the growth is 6.18% (active) in [1]; -23.5% (active) in assay [2]; -49% (active) in assay [3]; -9.58% (active) in assay [4]; -51.9% (active) in assay [5]; -60.2% (active) in assay [6]. In addition, the growth in assay [7] was -57.3% (active); in assay [8] it was -76.9% (active); in assay [9], -36.9% (active); in assay [10] it was -10.9% (active); in [11], -81.6% (active); in [12] it was -51.4% (active). For the same compound, the growth in [13] is -88.5% (active); in [14], -75.2% (active); in [15], -78.6% (active); in assay [16], -40% (active); in assay [17], -77.4% (active); in assay [18] it was -70.3% (active). Also, in [19], the growth was -94.4% (active).
In the case of `CC1(C)CC[C@]2(C(=O)Nc3ccc(Br)cc3)CC[C@]3(C)C(=CCC4[C@@]5(C)C[C@@H](O)[C@H](O)[C@@](C)(CO)C5CC[C@]43C)C2C1` (stereo not given in full), the growth in [1] is -9.66% (active); in [2], -33.5% (active); in [3], 25.6%; in assay [4] it was -21.8% (active); in assay [5], 5.44% (active); in [6], 4.34% (active). The growth is 38.2% in assay [7]; -4.06% (active) in assay [8]; -0.476% (active) in [9]; 14.7% in assay [10]; -9.58% (active) in [11]; -35.4% (active) in assay [12]. Moreover, the growth was 3.33% (active) in assay [13]; 18.8% in assay [14]; 1.85% (active) in assay [15]; -15.8% (active) in assay [16]; -33.4% (active) in assay [17]; -52.9% (active) in assay [18].
`COc1c(F)ccc(C(=O)Nc2ccc3nc(NC(=O)C4CCCN(S(=O)(=O)c5ccc(Br)s5)C4)sc3c2)c1F` (stereo not given): the growth in assay [1] is 44.3%; in [2] it was 46.7%; in assay [3] it was 94.9%; in assay [4], 105%; in assay [5], 67.9%; in assay [6], 109%. For the same compound, the growth is 81.5% in assay [7]; 85.8% in [8]; 58.8% in assay [9]; 84.8% in assay [10]; 53.1% in assay [11]; 75.5% in assay [12]. For the same compound, the growth was 84.1% in assay [13]; 100% in assay [14]; 53.8% in [15]; 65.4% in assay [16]; 98.7% in [17]; 75% in assay [18]. Also, the growth in assay [19] is 83.7%.

The values are drawn from PubChem BioAssay (NCI).
